ALDH1A1 inh: inhibitors of human aldehyde dehydrogenase 1A1 | P00352 | Purified ALDH1A1, NADH fluorescence, propionaldehyde substrate | Potency, µM (doses to about 75.3 µM), for inactives: at the top dose activity, negative = inhibition, actives largely listed as inhibitors | 220,000 compounds, 7.3% hits | AID 1030; active = well fitted inhibition curve with a large enough effect, not every such curve was filed as active; inconclusive = small, poorly fitted or top-dose-only effect, or another doubt; inactive = no such curve, though single readings can be large or run the other way;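 also: potency is read from the fitted curve at half-maximal effect; plate controls were no enzyme wells and a reference inhibitor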
Target sequence (P00352 whole entry, looked up): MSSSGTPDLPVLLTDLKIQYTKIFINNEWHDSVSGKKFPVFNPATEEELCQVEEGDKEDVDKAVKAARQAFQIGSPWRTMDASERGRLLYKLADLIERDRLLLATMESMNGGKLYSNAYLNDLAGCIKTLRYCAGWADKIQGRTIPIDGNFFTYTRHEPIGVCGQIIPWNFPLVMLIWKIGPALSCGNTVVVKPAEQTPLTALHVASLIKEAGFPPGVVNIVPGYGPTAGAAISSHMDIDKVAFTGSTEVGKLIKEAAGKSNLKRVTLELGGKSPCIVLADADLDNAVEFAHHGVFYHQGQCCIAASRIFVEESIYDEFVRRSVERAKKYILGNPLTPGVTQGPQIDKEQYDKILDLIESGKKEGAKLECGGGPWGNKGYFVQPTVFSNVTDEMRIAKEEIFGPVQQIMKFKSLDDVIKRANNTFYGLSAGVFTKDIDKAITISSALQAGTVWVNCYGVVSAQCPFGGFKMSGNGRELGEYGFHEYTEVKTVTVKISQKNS
GLA inh pH 4.5: blocks human alpha-galactosidase A at pH 4.5 | P06280 | purified enzyme, 4-MU-alpha-Gal fluorescence, pH 4.5 | activity change, negative = inhibition, % at 105 µM | 230,000 tested, under 10 active | AID 1467;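 also: 0% = full activity with enzyme and -100% = basal without enzyme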
PNC inhibitor: inhibitors of perinucleolar compartment assembly. PC3M PTB-GFP, PNC prevalence imaging, 16 h; hits give low values. activity change (PNC), negative = inhibition, % at 10 µM. 140,000 compounds, 3.1% hits;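 active = readout at or below -70, meaning at least 70% loss of cells showing the perinucleolar compartment, a nuclear body marking cancer cells; inconclusive = readout between -30 and a set limit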;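 also: plate controls were DMSO wells for no effect and camptothecin positive control wells for full effect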
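Compounds are pinned in duplicate onto adhered PC3M cells stably expressing GFP-tagged PTB and incubated 16 h at 37 C. Cells are then fixed, nuclei stained with Hoechst, and PNC-positive cells counted.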
HPGD block: blocks human HPGD enzyme activity | P15428 | purified HPGD, NADH fluorescence kinetic, PGE2 substrate | Potency, µM, for inactives: top-dose activity change, negative = inhibition, actives largely listed as inhibitors | 150,000 compounds, 4.3% hits | AID 894; active = well fitted inhibition curve with a large enough effect, not every such curve was filed as active; inconclusive = small, poorly fitted or top-dose-only effect, or another doubt; inactive = no such curve, though single readings can be large or run the other way; also: potency is read from the fitted curve at half-maximal effect
Target sequence (P15428 whole entry, looked up): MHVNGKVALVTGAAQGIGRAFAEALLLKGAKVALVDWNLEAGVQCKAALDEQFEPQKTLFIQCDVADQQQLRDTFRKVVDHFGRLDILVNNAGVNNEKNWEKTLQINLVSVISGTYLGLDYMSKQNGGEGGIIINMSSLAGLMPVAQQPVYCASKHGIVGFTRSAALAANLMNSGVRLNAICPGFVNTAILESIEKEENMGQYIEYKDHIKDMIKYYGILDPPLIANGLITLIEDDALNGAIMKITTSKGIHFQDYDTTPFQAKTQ
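20 nM HPGD preincubated 15 min at room temperature with compound in 50 mM Tris-HCl pH 8, 0.01% Tween 20. Started with 1 mM NAD+ and 30 uM prostaglandin E2; NADH fluorescence (360/450 nm) read 5 times over 30-s intervals, last minus first.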
12-hLO inh: 12-hLO (ALOX12) enzyme inhibition; Potency, µM (titrated, usually from 57.1 µM), inactives show top-dose activity change, negative = inhibition, actives largely listed as inhibitors; purified 12-hLO, xylenol orange hydroperoxide absorbance; 150,000 compounds, 0.12% hits; P18054; also: potency is read from the fitted curve at half-maximal effect; nearly all actives have a fitted effect of over 55% in size
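Hydroperoxide output read as Fe(III)-xylenol orange absorbance, 573-to-405 nm ratio, after 30 min reaction with 40 uM arachidonic acid. Enzyme: 150 nM purified human 12hLO, 15 min compound preincubation; 25 mM Hepes pH 7.0, room temperature.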
GLA spleen mod: alpha-galactosidase A (human) modulation | 240,000 compounds, 0.008% hits | human spleen homogenate, 4MU-alpha-Gal fluorescence, 40 min | P06280 | AID 2107 | Potency, µM (series often up to 80 µM), inactives show top-dose activity change, negative = inhibition, usual class: inhibitors;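 also: potency is read from the fitted curve at half-maximal effect; 0% = enzyme with vehicle and -100% = no enzyme basal signal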
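Fluorogenic readout (Ex 365/Em 440 nm) of 4-methylumbelliferone released from 1 mM 4-MU-alpha-galactoside by spleen homogenate, 40 min at 37C, pH 5.0. Data normalized to no-enzyme and enzyme controls; Hill-equation AC50 from compound titrations.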
Active calls of the source: *; ? = inconclusive; · = no result given; ! = not confirmed by another sample; [ ] = remark or other dose. Rows were chosen to be rich in hits. Some 10% of all compounds tested hit in one or more screens of this group. Unless noted, calls follow the shape of the dose curve; as a rule, active = well fitted curve in the direction sought with a large enough effect; inconclusive = small, poorly fitted or top-dose-only effect, or another doubt; inactive = no such curve, though single readings can be large; an effect the other way counts as inactive or inconclusive. Unless noted, % is scaled to controls: 0 for no effect and ±100 for the full control effect.

SMILES	ALDH1A1 inh	GLA inh pH 4.5	PNC inhibitor	HPGD block	12-hLO inh	GLA spleen mod
O=C(N/N=C/C1C(c2ccccc2)C1(Cl)Cl)c1cccc(Cl)c1 (stereo not drawn)	7.08µM*	-8.0	4.2	-20.5%	4.0%	2.9%
CN(C)c1ccc(S(=O)(=O)NCC(=O)OCC(=O)Nc2cc(Cl)cc(Cl)c2)cc1[N+](=O)[O-]	14.1µM*	-7.3	9.5	-3.1%	-4.5%	0.6%
Cc1cc(C(=O)CCl)c(C)n1-c1c(C)n(C)n(-c2ccccc2)c1=O	12.6µM*	-0.7	·	·	·	3.3%
COc1ccc2cnn(-c3ccc(C)cc3)c(=O)c2c1OC	?	2.2	-17.8	25.1µM*	-1.7%	5.7%
COc1ccc(OCCCC(=O)Nc2ccc3c(c2)OCCO3)cc1	22.4µM*	-1.5	-20.3	-20.1%	4.7%	6.1%
Cc1ccc(S(=O)(=O)NC(C)CCc2ccccc2)cc1 (stereo not drawn)	25.1µM*	7.5	21.3	-6.5%	-2.5%	2.1%
CC(C)(C)OC(=O)NCCc1nnc(SCc2ccccc2Cl)o1	-2.4%	-0.3	7.2	-8.2%	-3.7%	-1.0%
CCC(NC(=O)CCCc1ccccc1)c1ccccc1 (stereo not drawn)	-4.1%	11.6	-9.6	-7.0%	-2.1%	-10.7%
COc1cc(C2C(C#N)=C(N)Oc3cc(C)n(Cc4ccccn4)c(=O)c32)cc2c1OCO2 (stereo not drawn)	-0.6%	-8.0	4.7	-24.8%	-5.3%	0.2%
O=C(C[n+]1ccc(-c2nnc3n2CCCCC3)cc1)c1ccc(Cl)cc1	·	-8.6	·	·	·	-2.3%
O=C1NC2c3ccccc3C(=O)N2c2c1cnn2-c1ccccc1 (stereo not drawn)	?	-1.0	-100.0*	-19.9%	7.0%	12.9%
Cc1cc2c(c(=O)n1Cc1ccccn1)C(c1ccc3c(c1)OCO3)C(C#N)=C(N)O2 (stereo not drawn)	12.6µM*	-2.3	-11.3	-12.5%	-1.4%	5.1%
COc1ccc(/C=C(/C(=O)c2ccc(Cl)cc2Cl)n2cncn2)cc1	8.91µM*	2.0	7.9	-11.5%	-23.5%	-0.4%
CCCCNC(=S)Nc1ccc([N+](=O)[O-])cc1	?	-11.5	?	-10.1%	0.8%	2.7%
Cc1ccc(-c2cc3nn(-c4ccccc4)c(N)c3c(=O)o2)cc1	?	9.4	63.9	?	-25.7%	-0.1%
COCCCNC(=O)/C=C/c1c(Cl)cccc1Cl	-7.5%	-2.5	42.0	15.8µM*	1.8%	-9.7%
Oc1cc2c(cc1O)[C@H](c1ccccc1)CNCC2	4.5%	-4.8	·	28.2µM*	-11.1%	-7.1%
O=C1Nc2ccccc2S/C1=C/Nc1cccc(Cl)c1	-4.4%	-3.4	?	-13.1%	4.3%	-4.0%
CC(C)c1nc(SCC(=O)c2ccc(F)cc2)c2ccccc2n1	20µM*	-9.8	·	·	·	4.7%
CCCCCCCC#Cc1ccccc1/C=N/S(=O)c1ccc(C)cc1 (stereo not drawn)	20µM*!	3.1	11.6	12.6µM*	?	17.4%[17.5 µM]
COC(=O)c1cccc(S(=O)(=O)N2CCC(C)CC2)c1	?	-6.9	24.2	-4.1%	0.4%	-17.8%
CC(NC(=O)Nc1ccc([N+](=O)[O-])cc1)C(c1ccccc1)N1CCOCC1 (stereo not drawn)	2.51µM*	-1.9	·	·	·	0.8%
Cc1ccc(NC(=O)CSc2nn(-c3ccc(Cl)cc3)c(=S)s2)cc1S(=O)(=O)N(C)C	14.1µM*	-0.3	26.3	?	-6.5%	-5.8%
O=C1CC(N2CCC(c3nc4ccccc4o3)CC2)C(=O)N1c1ccc(Cl)c(C(F)(F)F)c1 (stereo not drawn)	8.91µM*	-0.9	13.7	20µM*	-16.5%	-2.2%
O=C(CSc1ncn(-c2ccccc2)n1)Nc1ccc2c(c1)OCCO2	?	3.2	-86.1*	-12.1%	-1.6%	7.6%
SMILES	ALDH1A1 inh	GLA inh pH 4.5	PNC inhibitor	HPGD block	12-hLO inh	GLA spleen mod
CCc1ccc2[nH]c(=O)c(CN(Cc3nnnn3C3CCCC3)C3CCCCC3)cc2c1	14.1µM*	-7.7	-1.0	-19.0%	-3.9%	0.8%
Cc1ccccc1N1C(=O)c2cccc([N+](=O)[O-])c2C1=O	6.7%	5.2	·	·	·	2.8%
CCOc1ccc(NC(=O)CSc2nnc(Cc3cccn3C)n2-c2ccc(OC)cc2)cc1	3.98µM*	-10.6	-2.2	-9.1%	-1.0%	-6.2%
Cc1ccc(S(=O)(=O)/N=C(\N)Nc2nc(C)c3ccc(C)cc3n2)cc1	8.7%	-4.5	2.9	-19.9%	-18.5%	-17.0%
COC(=O)CC(=O)Cc1nc(N)nc(Nc2ccc(C)c(C)c2)n1	1.4%	-0.2	-100.0*	-12.1%	3.5%	-4.6%
Cc1ccc(NC(=O)CN(C)Cc2nc3c(Br)cc(Br)cc3c(=O)[nH]2)cc1	-9.3%	-7.5	·	·	·	-5.8%
COc1ccc(CNC(=O)c2ccc3c(c2)NC(=O)C(C)S3)cc1 (stereo not drawn)	10µM*	-8.7	·	·	·	-3.6%
C[C@@]1(O)CCOC(=O)C1	1.5%[20.9 µM]	-4.2	·	-0.9%	2.8%[25.6 µM]	-5.0%[29.1 µM]
O=C(NCCc1ccccc1)C1c2ccccc2C(=O)N1Cc1cccs1 (stereo not drawn)	12.6µM*	-0.4	·	·	·	-3.8%
CCCOC(=O)Nc1ccc(S(=O)(=O)Nc2ncccn2)cc1	·	3.1	·	·	·	-1.0%
CN1Cc2c(C(=O)OC(C)(C)C)ncn2-c2ccsc2C1=O	11.2µM*	8.1	·	-6.2%	-1.2%	-5.9%
CN1CCC(CNC(=O)c2ccc(Cc3nc4ccccc4[nH]3)cc2)CC1	-4.1%	·	·	-7.1%	-0.4%	·
Cc1ccc(-c2nnc3ccc(SCC(=O)Nc4cc(C)on4)nn23)cc1	1.6%	3.5	-0.9	-25.9%	-2.5%	7.1%
O=C(Cc1cccs1)N1CCCC(c2nc3c(nnn3Cc3cccc(Cl)c3)c(=O)[nH]2)C1 (stereo not drawn)	-8.5%	-9.5	-10.6	6.31µM*	-16.5%	-12.1%
COc1ccccc1NC(=O)C1=C(C)Nc2nnnn2C1c1ccccc1OC (stereo not drawn)	-6.4%	5.1	12.3	-5.9%	4.9%	5.3%

Compound activity: PubChem BioAssay, National Center for Advancing Translational Sciences (NCATS)
